Data as given in PubChem BioAssay (NCATS).
Results filed as inconclusive are left out. The source made the active and inactive calls. Calls follow the shape of the dose curve; as a rule, active = well fitted inhibition curve with a large enough effect; inconclusive = small, poorly fitted or top-dose-only effect; inactive = flat fitted curve, though single readings scatter.

Legend:
Assay in all cases: qHTS profiling for inhibitors of Plasmodium falciparum proliferation (AID 504749); also: nearly all actives have a fitted effect of over 60% in size
Conditions in all cases: P. falciparum in erythrocytes, SYBR Green DNA, 72 h; series mostly up to 28.7 µM
[1] = system: CP238
Method in brief: (§1)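 SYBR Green fluorescence of parasite DNA, read after lysis and overnight dark incubation, measured growth over 72 h in erythrocyte culture at 0.3% parasitemia and 2.5% hematocrit. Data normalised to DMSO and 0.29 uM artemisinin, with plate-drift correction.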

[2] = system: CP250
Method in brief: as §1

[3] = system: CP252
Method in brief: as §1

[4] = system: CP262
Method in brief: as §1

[5] = system: CP265
Method in brief: as §1

[6] = system: CP266
Method in brief: as §1

[7] = system: CP268
Method in brief: as §1

[8] = system: CP269
Method in brief: as §1

[9] = system: CP286
Method in brief: as §1

[10] = system: CP291
Method in brief: as §1

[11] = system: CP305
Method in brief: as §1

[12] = system: CP315
Method in brief: as §1

[13] = system: CP325
Method in brief: as §1

[14] = system: CP329
Method in brief: as §1

[15] = system: CP335
Method in brief: as §1

[16] = system: CP260
Method in brief: as §1

[17] = system: CP297
Method in brief: as §1

[18] = system: CP256
Method in brief: as §1

[19] = system: CP247
Method in brief: as §1

Measured: Potency
Potency is read from the fitted curve at half-maximal effect.

COc1ccc(CCN(C)CCCN2CCc3cc(OC)c(OC)cc3CC2=O)cc1OC
not listed: [16] | [17] | [18] | [19]
inactive: all other assays above

Cc1ccc(-c2ncc(Cl)cc2-c2ccc(S(C)(=O)=O)cc2)cn1
inactive: [16] | [4] | [6] | [9] | [10] | [17] | [11] | [12] | [13] | [14]

Clc1cccc(C(c2ccc3nc[nH]c3c2)n2ccnc2)c1 (centres undefined)
inactive: [1] | [4]

CN(C)CCOC(c1ccc(Cl)cc1)c1ccccn1 (centres undefined)
active: [5] 7.08 µM
inactive: [2] | [4] | [12] | [14]

CN1CCN(CCC(=O)N2c3ccccc3Sc3ccc(C(F)(F)F)cc32)CC1
not listed: [1] | [3] | [4] | [6] | [9] | [15] | [19]
inactive: all other assays above

NCCNc1cccc2ccccc12
not listed: [15] | [17]
inactive: all other assays above

CN(C)C(=O)Nc1ccc(Cl)c(Cl)c1
inactive: [2] | [4] | [5] | [7] | [9] | [10] | [13]
active: [19] 4.47 µM

Cc1ccc2c(Br)cc(Br)c(O)c2n1
active: [19] 11.2 µM | [12] 12 µM | [14] 15.1 µM
inactive: [4]

NC1CCN(c2nc3c(cc2F)c(=O)c(C(=O)O)cn3-c2ccc(F)cc2F)C1 (centres undefined)
inactive: [19] | [2] | [12]

Cc1cccc(C)c1NC(=O)CN1CCCCCC1
inactive: all assays above

CN1CCC[C@@H]1CCO[C@](C)(c1ccccc1)c1ccc(Cl)cc1
inactive: [1] | [18] | [16] | [4] | [5] | [12] | [13]

COc1ccc(C(Cl)=C(c2ccc(OC)cc2)c2ccc(OC)cc2)cc1
active: [1] 10 µM | [2] 10 µM | [5] 10 µM
inactive: [4] | [6] | [8] | [10] | [17] | [12] | [13] | [14]

COc1ccc2c(c1)c1c3n2CCN(C)C3=NCC1
inactive: all assays above

CNCCCCOc1ccccc1Cc1ccccc1
active: [1] 8.91 µM | [5] 8.91 µM
inactive: [4]

COc1ccccc1N1CCN(CCCCNC(=O)c2ccc(-c3ccc(C(C)=O)cc3)cc2)CC1
not listed: [9]
inactive: all other assays above

CO[C@]12C[C@@H](COC(=O)c3cncc(Br)c3)CN(C)[C@@H]1Cc1cn(C)c3cccc2c13
inactive: [2] | [3] | [18] | [5] | [6] | [8] | [12] | [13] | [14]

OCCOCCN1CCN(C2=Nc3ccccc3Sc3ccccc32)CC1
not listed: [6]
inactive: all other assays above

Cc1cc(CC(=O)O)c(C)n1-c1ccc(Cl)cc1
not listed: [3] | [15] | [17]
inactive: all other assays above

CC(=O)O[C@]1(C(C)=O)CC[C@H]2[C@@H]3C=C(Cl)C4=CC(=O)CC[C@]4(C)[C@H]3CC[C@@]21C
active: [6] 10.7 µM | [7] 16.9 µM | [9] 10 µM | [10] 15.1 µM | [17] 9.53 µM | [11] 13.5 µM | [13] 15.1 µM

O=C(CCN1CCN2CCCC2C1)N1c2ccccc2Sc2ccc(Cl)cc21 (centres undefined)
inactive: [2] | [4] | [5] | [7] | [10] | [17] | [11] | [12] | [13] | [14]

CN1CCN(c2cc3c(cc2F)c(=O)c(C(=O)O)cn3-c2ccc(F)cc2)CC1
not listed: [4] | [6] | [7] | [9] | [10] | [11] | [15] | [16]
inactive: all other assays above

CCCCc1cc2ccccc2c(OCCN(C)C)n1
inactive: all assays above

Oc1ccc(Cl)cc1Cc1cc(Cl)ccc1O
active: [19] 11.2 µM | [3] 12.6 µM
not listed: [5] | [10] | [13] | [16] | [18]
inactive: all other assays above

O=[N+]([O-])c1cccc(S(=O)(=O)NCCNS(=O)(=O)c2cccc([N+](=O)[O-])c2)c1
not listed: [4] | [7] | [8] | [9] | [11] | [15] | [16]
inactive: all other assays above
